Assay results taken from ChEMBL document CHEMBL3988442, “University of Dundee, Small-Polar-MMV Screening Library” (2021).
Hit rate of the full screen: of about 48,000 compounds, about 13,000 (27%) showed an effect of 50% or more. The list shows a part of the results.

The compounds below were run on Wolbachia pipientis (assay: Anti-Wolbachia Cell-Based Screen). Settings: 5 µM.
Assay type: functional
Parameters: scale not given: in the data most compounds retested in dose-response had high values

Structure (SMILES) | Percent Effect [%]
CNC(=O)CCNC(=O)Nc1cccc(Cl)c1SC(F)F | -9.606
Cc1ccc(CNC(=O)CN2CCN(CCO)CC2)s1 | 0.0165
O=C(NCC1(O)CCOC1)c1ccccc1Cl (stereo unspecified) | -4.323
CNc1ccnc(N2CCC(c3nnc(CN4CCCC4)n3C)CC2)n1 | 5.752
C=C(C)CN(CC)Cc1nc(C2CC2)no1 | 1.764
Cc1cc(C)c2c(c1)C(CC(=O)O)C(=O)N2 (stereo unspecified) | 1.764
COc1ccc(C(=O)N2C[C@@H](NC(=O)N(C)C)[C@H](C(C)C)C2)c(OC)n1 | 83.06
Cc1nc(C)n(CC2CCCN2CCOc2ccc(C#N)cc2)n1 (stereo unspecified) | -3.46
CC(=O)N1CC2(CCN(C(=O)C3CC3)CC2)c2cc(C)ccc21 | -2.981
CC(C)COCC1CN(Cc2cnn(C)c2)Cc2ncn(C)c21 (stereo unspecified) | 123.1
CCc1c(C)nc2ccccc2c1N1CCC(C(=O)NC)CC1 | -7.875
CCS(=O)(=O)N1CCC2(CN(C(=O)c3cscn3)C2)C1 | 7.529
Cc1noc(-c2cccnc2N(C)Cc2cscn2)n1 | -2.045
CCOC(C)C(=O)N(C)C1CCN(c2ccc(OC)cc2)CC1 (stereo unspecified) | -2.729
CC(C)c1nc(N2CCC(N3CCCC(O)C3)CC2)c2cnn(C)c2n1 (stereo unspecified) | 109.7
OC1(CNCc2noc(Cc3ccccc3)n2)CNCCOC1 (stereo unspecified) | 7.869
CN(CCc1ccccc1)Cc1nc(Cc2cccc(F)c2)no1 | -15.79
NC(=O)Nc1cc(F)ccc1SCC(F)F | -8.756
Cc1cc(C)c2nc(CN3CCOCC(O)C3)cc(O)c2c1 (stereo unspecified) | -68.16
CN(C)CC(=O)N1CC[C@H]2OCC[C@@]2(COCC2CC2)C1 | -4.204
Cc1ccc(-n2cc(C(=O)N3CCn4c(C)nnc4C3)nn2)cc1 | 111.3
Cc1ncsc1C(=O)NCc1cc2n(n1)CCN(C(=O)N(C)C)C2 | -4.389
Cc1ccc2nc(C3CCCN(CC(C)C)C3)nc(O)c2c1 (stereo unspecified) | 109.3
O=C(c1ccsc1)N1C[C@@H](CN2CCCC2)[C@@H](CO)C1 | 20.63

Structure (SMILES) | Percent Effect [%]
Cc1cccc(C)c1NC(=O)CCNC(=O)c1ccoc1 | 6.824
CCOCCNC(=O)c1cnc(Sc2nccn2C)c(Cl)c1 | 13.89
COC(=O)CC1CCN(C(=O)c2ccc(C)cc2)CC1 | 100
COC[C@@]12CCC[C@@H]1CN(C(=O)N1CCCC1)C2 | 106.2
CCN1CCN(C2CCN(Cc3nc(-c4ccoc4)no3)CC2)C1=O | -10.87
Cc1ccoc1C(=O)N1CCOC2(CCCC2)C1 | -7.54
Cn1cc(CN2CCCC(CCc3ccccc3C(F)(F)F)C2)cn1 (stereo unspecified) | 9.578
COCC1CN(Cc2cc(C)on2)Cc2cn(CC3CCCC3)nc21.O=C(O)C(F)(F)F.O=C(O)C(F)(F)F (stereo unspecified) | 1.452
CN1CCC2(CCCN(C(=O)c3cncn3C)C2)CC1.O=C(O)C(F)(F)F | -6.177
Cc1ccc(CNC(C)c2cc(F)ccc2N2CCN(C)CC2)o1 (stereo unspecified) | -9.069
COc1ccccc1C(C)N1CCN(S(=O)(=O)N(C)C)CC1 (stereo unspecified) | -4.471
Cc1cnn(CC2CCCCN2c2ncnc3ccccc23)c1 (stereo unspecified) | -9.464
CSCCNC(=O)c1coc(COc2ccc3sc(C)nc3c2)n1 | -17.64
CC(=O)N1CCOCC2(C1)CN(S(C)(=O)=O)CCO2 (stereo unspecified) | -9.255
NC1CCc2c(ccc(=O)n2CC2CC2)C1 (stereo unspecified) | -25.6
CCCn1ncc(-c2ccnc(N[C@@H]3C[C@@H]4CC[C@H]3C4)n2)c1C | -16.18
Cc1cnn(C2CN(c3nc(-c4ccncc4)nc4c3CCC4)C2)c1 | -2.167
CCNC(=O)[C@@H]1C[C@@H](NC(=O)c2cccn2C)CN1CCCSC | 111.5
CCOCCCNC(=O)c1cccn1Cc1cccnc1 | -15.39
CCC(C)NC(=O)c1ccc(-c2ccco2)[nH]c1=O (stereo unspecified) | 3.717
Cc1c(Cl)c(C(=O)N2CC(c3cccnc3)C2)nn1C | 11
Cc1cc(C)n(CCCN(C)C(=O)[C@H]2CCCO2)n1 | -6.91
Cn1cc(C(=O)CC2CCCN2C(=O)c2c[nH]c3ccccc23)cn1 (stereo unspecified) | 107.8
Cc1cc(-c2c(C)c(-c3cnn(C)c3)nc(N)c2C#N)oc1C | 17.25

Structure (SMILES) | Percent Effect [%]
COCCN(C)C[C@@H]1CN(c2nnc(C(C)C)s2)C[C@@H]1CO | 6.543
CCc1nc(-c2cncnc2C2CCCNC2)no1.Cl (stereo unspecified) | 115.3
Cc1cccnc1CN1CCN(C(=O)c2cnn(C(C)C)c2)CC1 | 94.71
COc1c(C)cnc(CN2CCC(N(C)C(C)C(N)=O)CC2)c1C (stereo unspecified) | -8.935
COCCN1CC2(CCC1=O)CCN(Cc1nnc(C)o1)CC2 | 2.828
Cc1ccccc1CN1CCN(Cc2nccn2C)CC1 | -1.21
CC(C)=CCCC(C)CN1CCC(n2cc(C(=O)NCCO)nn2)CC1 (stereo unspecified) | -5.673
CC(NC(=O)Cc1ccccc1F)(C(N)=O)c1cccc(Cl)c1 (stereo unspecified) | 85.68
COCC(=O)N[C@H](C)c1onc(-c2ccccc2)c1C(=O)O | -4.041
CN(C)Cc1nnc(C2CCN(c3ncccn3)CC2)n1C1CC1 | -3.805
CCCc1n[nH]c(C2CN(C(=O)c3cc(F)ccc3OC)CCO2)n1 (stereo unspecified) | -4.099
CCN1CCN(S(=O)(=O)N2CCCC2)[C@H]2CS(=O)(=O)C[C@H]21 | -2.731
COc1cccc(S(=O)(=O)CCN2CCCCC2)c1 | 0.4821
CNC(=O)C1CCN(c2nccc(CCC(F)(F)F)n2)C1 (stereo unspecified) | -10.68
O=S(=O)(C1CC1)N1CCC2(CC1)CC(Oc1ccccn1)CO2 (stereo unspecified) | -5.73
O=C(N1CCCC1)N1CCn2c(nnc2C2CCCN2)C1 (stereo unspecified) | 124.8
Clc1cccc2c3c([nH]c12)CCN(Cc1cc2n(n1)CCNC2)C3 | -8.419
CS(=O)(=O)N[C@@H]1CN(Cc2ccccc2)C[C@H]1O | 118.1
Cn1cc(C(=O)N[C@@H]2CN(Cc3ccoc3)[C@@H]3CCCO[C@@H]32)cn1 | 112.9
Cc1ccc(NC2CCN(C(=O)COCC(F)(F)F)CC2)nn1 | -5.027
C[C@@H]1CN(c2ccc3c(Cl)ccnc3c2F)CC(C(N)=O)O1 (stereo partly specified) | -9.196
CSc1ncccc1C(=O)NCCC(O)c1cccs1 (stereo unspecified) | 13.17
CN1[C@@H](c2ccccc2)[C@@H](C(=O)NCc2ccccn2)C[C@@]1(C)C(=O)O | 4.83
CCc1nc(C)cc(N2CCCC(C(=O)c3ccc(OC)cc3C)C2)n1 (stereo unspecified) | -51.86

Structure (SMILES) | Percent Effect [%]
CCNC(=O)C1(Cc2cc(-c3ccccc3)no2)CCCN(C)C1 (stereo unspecified) | 76.81
Cc1ccn2ncc(C(=O)N3CCCC(c4cc(C)[nH]n4)C3)c2n1 (stereo unspecified) | 1.6
CCC(NCc1cc[nH]n1)c1nc(C(F)(F)F)cs1 (stereo unspecified) | -5.752
COc1ccc(OC)c(CN2CCC(c3cc(O)nc(C)n3)C2)c1 (stereo unspecified) | 99.72
Cc1ncncc1-c1ccnc(N)n1 | 103.4
O=S1(=O)NC2(CCCN(Cc3ccc(F)cc3)C2)COc2ccccc21 (stereo unspecified) | 98.49
Cn1cnc(S(=O)(=O)NCCCN2CCCC2=O)c1Cl | 106
Cc1oc(-c2ccoc2)nc1CN1CCC[C@H]1CO | 2.013
CN1CC(C(=O)NCCc2ccc(Br)cc2F)CC1=O (stereo unspecified) | 108.1
O=C(CCn1cncn1)NC1CCS(=O)(=O)C1 (stereo unspecified) | 5.446
COc1cccc(CN2CCC3(CC2)CCN(c2ncc(F)cn2)C3)c1.O=C(O)C(F)(F)F | 3.548
CC(C)C1C(=O)NCCN1C(=O)CCCc1nc(C(C)(C)C)no1 (stereo unspecified) | -23.49
NC(=O)CN1CCC(C(=O)N2CCCC(OCc3cccnc3)C2)CC1 (stereo unspecified) | -8.18
COCC(=O)N1CCCC(C(=O)N(C)CCCc2cnn(C)c2)C1 (stereo unspecified) | 14.99
Cc1cc(C(=O)N2CCCC3(C=Cc4ccccc4O3)CC2)cc(=O)[nH]1 (stereo unspecified) | 7.842
CCN(CC)S(=O)(=O)N(CC)Cc1ccc2c(c1)OCCO2 | 92.18
CC(=O)N1CCCC1c1nccnc1NCc1cccnc1 (stereo unspecified) | 106.4
O=C(NCc1csc(Br)c1)c1cnccn1 | 122.2
CC(=O)Nc1cc(C(=O)Nc2cc(CC(C)(C)C)nn2C)ccc1F | -21.96
O=C(CCc1ccccc1Br)N1CC(S(=O)(=O)C2CCCCC2)C1 | 3.843
COCc1cn([C@@H]2c3ccccc3C3(CCNCC3)[C@H]2O)nn1 | -6.385
OC[C@@H](O)CN(CCC(F)(F)F)c1ncccn1 | -5.207
CC(=O)Nc1nc(C2CCN(C(C)C)CC2)cs1 | 119.6
Cc1cnn(CCNCc2cccnc2)c1 | -0.61
